Measured values from PubChem BioAssay AID1066 (SRMLSC, 2008).
Hit rate of the full screen: of about 190,000 compounds, about 790 (0.42%) were called active.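 Rule for the calls: active = inhibition above a set limit, the median over all tested compounds plus 3 SD (cut at about 9.5% in these data); inconclusive = no clear call, values can overlap the other calls; inactive = the rest.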 The full list was thinned out, with actives kept by preference.

System: HMG-CoA reductase (Enterococcus faecalis, mvaE)
Assay: class II HMG-CoA reductase enzyme inhibition – biochemical, Enterococcus faecalis, primary screen (AID 1066);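 note: enzyme runs in reverse so mevalonate oxidation gives rising NADPH absorbance; 0% = complete reaction with DMSO and 100% = background rate lacking mevalonate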
Settings: purified E. faecalis HMGR, NADPH absorbance 340 nm kinetic; at 10 µM; hits give high values

inhibition, active:
O=C(/C=C/c1ccccc1Cl)Nc1ccc(S(=O)(=O)Nc2ncccn2)cc1 9.55%
COc1cccc(CC2(CO)CCN(Cc3cnc(-c4cccc(C)c4)nc3)CC2)c1 10.2%
CC(=O)Nc1ccc(S(=O)(=O)N2CCCC2C(=O)O)cc1 (configuration not stated) 18.5%
COc1cc(/C=C2/C(=O)ON=C2C)ccc1OCc1cccc(F)c1 15.9%
CCOC(=O)Cc1csc(NC(=O)Nc2ccccc2)n1 12.1%
CC(=O)Nc1ccc(C(=O)CSc2nnc(Cc3ccccc3)o2)cc1 20.1%
O=C(COc1cccc(F)c1)Oc1ccc(C(=O)c2ccccc2)cc1 11.7%
CCOC(=O)CNC(=O)N1c2ccccc2Sc2ccccc21 10.8%
COC(=O)c1c(NC(=O)c2c(Cl)cnn2C)sc(C)c1C 11%
Cc1[nH][nH]c(=O)c1C(c1ccc(-c2ccc(Cl)cc2)o1)c1c(C)[nH][nH]c1=O 11.6%
Fc1ccccc1Cn1cnc(NC(=S)NCCc2ccccc2)n1 15.6%
Cc1ccc(S(=O)(=O)N2CCOCC2)cc1C(=O)OC1CCCCC1=O (configuration not stated) 11.2%
NS(=O)(=O)c1ccc(N2C(=O)C3C4CC(C(Br)C4Br)C3C2=O)cc1 (configuration not stated) 81.6%

inhibition, inactive:
O=C(COC(=O)c1cccc(Br)c1)Nc1cccc2c1C(=O)c1ccccc1C2=O -0.48%
C/C(=N\NS(=O)(=O)c1ccc(Cl)cc1)c1ccc(NC(=O)c2ccco2)cc1 2.58%
CSc1ccccc1NC(=O)CN(C)CC(=O)Nc1cccc(Br)c1 3.22%
CCNC(=O)N1c2ccccc2Sc2ccccc21 -0.32%
COC(=O)c1ccc(-n2cnc3ccccc32)nc1 -2.82%
CCOC(=O)Cc1csc(NC(=O)CSc2ccc(Br)cc2)n1 5.27%
COc1ccc(C(=O)Nc2ccccc2C(=O)N/N=C/c2ccccc2OC)cc1 -0.76%
N#C/C(=C1\CCCN1)c1nc(-c2ccccc2)cs1 -5.6%
CCOC(=O)CCCNC(=O)COC(=O)c1cc(Br)c(Br)s1 6.54%
O=C(CSc1nnc(Cn2cnc3ccccc32)o1)c1ccccc1 -2.99%
Cc1ccc(S(=O)(=O)N2CCOCC2)cc1C(=O)NCc1ccc(F)cc1 -7.95%
CC(C)(C)C(=O)N1CCC[C@@]1(CO)C(=O)O -3.2%
COc1ccc(OC)c(-c2csc(NC(=O)C3=NNC(=O)CC3)n2)c1 -3.44%
Cc1nn(CC(=O)Nc2ccc3c(c2)OCO3)c(C)c1[N+](=O)[O-] -8.05%
COc1ccc(C2C(C#N)=C(N)N(c3ncn[nH]3)C3=C2C(=O)CCC3)cc1 (configuration not stated) 3.99%
CCN(C(=O)c1ccc(Br)cc1)c1ccccc1 -0.76%
O=C(COC(=O)c1ccc(Cl)nc1)NCc1cccs1 -2.01%
C[C@@H](O)c1nc2ccccc2n1N 0.29%
CC(OC(=O)CCc1nc(=O)c2ccccc2n1C)C(=O)NCc1ccc2c(c1)OCO2 (configuration not stated) 2.38%
Cc1ccc(CSc2nc3[nH]ncc3c(=O)[nH]2)cc1 -1.81%
O=C1CC(N2CCN(c3ccc(F)cc3)CC2)C(=O)N1c1ccccc1 (configuration not stated) -3%
CCc1cccc(C)c1NC(=O)COC(=O)Cc1ccsc1 0.78%
O=C(O)/C=C/c1ccc(S(=O)(=O)N2CCCCCC2)cc1 -1.58%
COc1ccccc1CC(NC(C)=O)C(=O)NC1CCN(C(=O)Nc2ccccc2Cl)CC1 (configuration not stated) -1.31%
Cc1cc(NC(=O)CSc2nc3c(cc2C#N)CCCCC3)no1 -2.85%
Cc1ccc2nc(Nc3ncc4c(n3)CC(C)(C)CC4=O)nc(C)c2c1 -0.8%
C/C(=N/NC(=O)c1ccc(NC(=O)c2ccc(F)cc2)cc1)c1ccccc1 -3.05%
CCOc1ccc(C(c2c(C)[nH][nH]c2=O)c2c(C)[nH][nH]c2=O)cc1OCC -2.78%
Cc1ccc(Cl)c(NC(=O)CN(C)CC(=O)Nc2ccc(F)c(F)c2F)c1Cl -3.18%
CCc1ccc(NC(=O)Nc2ccncc2)cc1 -0.38%
Cc1ccc2c(c1)C1CN(C)CCC1N2S(=O)(=O)c1ccc(Oc2ccc([N+](=O)[O-])cc2)cc1 (configuration not stated) -1.37%
S=C(NCCc1ccccc1)NCc1ccccc1Cl 1.49%
O=C(c1ccccc1)c1ccc(OC(=O)N2CCCC2)cc1 -3.15%
CCOc1ccc(Nc2nc(Cc3nnc(SCC(=O)c4ccc(C)cc4)o3)cs2)cc1 -4.07%
CN1CCN(C(CNS(=O)(=O)c2cccs2)c2cccnc2)CC1 (configuration not stated) -4.32%
C/C=C/C=C/C(=O)OCC(=O)Nc1ccc(Cl)cc1 -6.31%
COC(=O)c1ccc(/C=N/N2C(C)CCCC2C)cc1 (configuration not stated) -1.41%
CC1=NN(C(=O)c2ccc(Br)cc2)C(O)(c2ccccc2)C1 (configuration not stated) 3.11%
COc1ccc(-n2c(O)c(C=NCC(c3ccco3)N3CCCC3)c3ccccc3c2=O)cc1OC (configuration not stated) 3.15%
COc1cccc(C2SCC(=O)N2c2cccc(C)c2)c1OC (configuration not stated) -2.05%
Cc1nc2sc3c(c2c(=O)n1NC(=O)CCl)CCCC3 -4.51%
N/C(=N\OC(=O)COc1ccc([N+](=O)[O-])cc1)c1ccc(Br)cc1 -0.17%
NC(=O)COc1ccc(C23CC4CC(CC(C4)C2)C3)cc1 6.59%
COc1ccc(F)cc1C(=O)C1CCCN(C(=O)CCc2ccccn2)C1 (configuration not stated) -4.06%
CCOC(=O)C1CCN(C(=O)/C=C/c2cc(OC)c(OC)c(OC)c2)CC1 -1.76%
O=C(CCn1c(=S)[nH]c2ccccc2c1=O)NCCCN1CCCC1=O -5.44%
CC(C)CC(CC(C)C)=NNC(=O)c1ccc(CSc2nncn2C)cc1 1.23%
Cc1ccc(N2C(=O)C3CC3C2=O)cc1 (configuration not stated) -5.05%
COCCCNCC(=O)Nc1sc(C)c(C)c1C(=O)OC 1.07%
CCCCN1C(=O)/C(=C(/C#N)C(N)=O)c2ccccc21 -0.52%
O=C(Cn1cnc([N+](=O)[O-])n1)NCCc1ccccc1 3.82%
CCOC(=O)C1CCCN(C(=O)c2cccc(S(=O)(=O)N3CCOCC3)c2)C1 (configuration not stated) 2.45%
CCSc1nc(-c2ccc(OC)cc2)cc(-c2ccc(OC)cc2)c1C#N -8.44%
CCN(C(=O)COc1cccnc1[N+](=O)[O-])C1CCS(=O)(=O)C1 (configuration not stated) 1.64%
CC1CCCCC1NC(=O)COC(=O)Cc1ccc(Br)cc1 (configuration not stated) -8.55%
CCCOCC(O)CC(CC)C(=O)NNC(=S)Nc1ccccc1 (configuration not stated) -0.14%
CS(=O)(=O)N(Cc1ccccc1)c1ccc(C(=O)NN=C2CCCCCC2)cc1 -2.77%
Cc1cccc(-n2cc(CN3CCN(C(=O)c4ncn[nH]4)CC3)c(-c3cccc(F)c3)n2)c1 -4.4%
CC(=O)NS(=O)(=O)c1ccc(NC(=O)/C=C/c2ccccc2Cl)cc1 4.83%
O=C(c1ccccc1Cl)N(Cc1ccccc1F)N1C(=O)CCCC1=O -5.67%
CCc1cc(CNC(=O)CC2C(=O)NCCN2CC2CCCCC2)on1 (configuration not stated) 1.73%
CCOC(=O)Cc1csc(NC(=O)C(C)(C)C)n1 5.04%
CSCCC(Nc1ccc(S(=O)(=O)N2CCOCC2)cc1[N+](=O)[O-])C(=O)OCC(=O)N(C(C)C)C(C)C (configuration not stated) -4.18%
Cc1cccc(-c2nc3ccccc3c(=O)n2NC(=O)Cc2ccc(Cl)cc2)c1 2.94%
